In PubChem BioAssay AID1851 (National Center for Advancing Translational Sciences (NCATS), 2009):
The campaign covered roughly 16,000 compounds. About 2,600 (16%) were called active. Another 20% or so got no clear call; they are omitted. Only a sample is shown. A number with no mark means an inactive call. Calls come from the whole dose curve; as a rule, active = well fitted curve in the direction sought with a large enough effect; inconclusive = small, poorly fitted or top-dose-only effect, or effect the other way; inactive = no such curve, though single readings can be large or run the other way.

target: Cytochrome P450 2D6 (Homo sapiens) (UniProt P10635); test: Cytochrome panel assay with activity outcomes; details: recombinant CYP, pro-luciferin dealkylation, luminescence, p450-cyp2d6; series mostly up to 57.1 µM; activity, negative = inhibition: at the top concentration
% is set by controls: 0 for no effect and ±100 for the full control effect.

Cytochrome P450 2D6 (Homo sapiens), sequence (P10635 whole entry, looked up): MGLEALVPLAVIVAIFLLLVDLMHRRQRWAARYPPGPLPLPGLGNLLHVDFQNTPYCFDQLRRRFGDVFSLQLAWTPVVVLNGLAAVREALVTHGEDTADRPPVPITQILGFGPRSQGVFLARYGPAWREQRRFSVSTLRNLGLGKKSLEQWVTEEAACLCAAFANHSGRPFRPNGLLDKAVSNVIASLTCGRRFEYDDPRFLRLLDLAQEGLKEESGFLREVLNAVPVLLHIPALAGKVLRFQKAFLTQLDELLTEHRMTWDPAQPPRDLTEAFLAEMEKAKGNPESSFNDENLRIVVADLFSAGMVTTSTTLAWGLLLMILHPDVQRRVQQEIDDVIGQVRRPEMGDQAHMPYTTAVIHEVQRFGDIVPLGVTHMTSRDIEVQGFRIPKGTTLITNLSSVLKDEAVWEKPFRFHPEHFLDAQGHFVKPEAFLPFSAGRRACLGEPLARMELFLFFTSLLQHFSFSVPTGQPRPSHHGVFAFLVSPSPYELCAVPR

Point of comparison: `Nc1nc(N)nc(CCCc2nc(N)nc(N)n2)n1`, activity, negative = inhibition 19.1% [at 11.4 µM]. Against it:
- CO[C@H]1COC(=O)[C@H](C)NC(=O)C/C=C\[C@@H](C)[C@H](OC)COC(=O)[C@@H](OCc2ccccc2)/C=C\[C@@H]1C — lower, 3.57% [at 11.4 µM]
- O=S(=O)(c1ccccc1)N1CN2CN(C1)CN(S(=O)(=O)c1ccccc1)C2 — lower, 2.33% [at 11.4 µM]
- NNS(=O)(=O)c1cc(C(=O)O)cc(C(=O)O)c1 — lower, 5.99% [at 11.4 µM]
- CCOC(=O)N/N=C1/C[C@@H](O)[C@@H](O)[C@@H]2[C@@H]3C(=O)N(Cc4ccc5c(c4)OCO5)C(=O)[C@H]3CC[C@H]12 — lower, -9.22% [at 11.4 µM]
- C/C(CCC(=O)OC[C@@H]1O[C@H](C#Cc2ccccc2)C=C[C@@H]1Oc1ccc(C)cc1)=N/OC[C@@H](O)[C@H]1O[C@H]2OC(C)(C)O[C@H]2[C@@H]1O — lower, 14.6% [at 11.4 µM]
- CCOC(=O)N/N=C1/C[C@@H](O)[C@@H](O)[C@@H]2[C@@H]3C(=O)N([C@@H](C)c4ccccc4)C(=O)[C@H]3CC[C@H]12 — lower, 18.4% [at 11.4 µM]
- COc1ccc(N(CC(=O)O)N=O)cc1 — lower, 8.99% [at 11.4 µM]
- O=C1[C@@H]2[C@H]3[C@H](O)[C@H](O)C/C(=N/OC[C@@H](O)COCc4ccco4)[C@@H]3CC[C@H]2C(=O)N1c1ccc(F)cc1F — lower, 10.9% [at 11.4 µM]
- Cc1cc(C(=O)CSC(=S)SC(C)(C)C)ccc1Cl — lower, -0.319% [at 11.4 µM]
- COc1cc2c3cc1Oc1c(OC)c(OC)cc4c1[C@@H](Cc1ccc(O)c(c1)Oc1ccc(cc1)C[C@@H]3N(C)CC2)CN(C)C4 — lower, 2.38% [at 11.4 µM]
- N[C@@H](CSC(=O)c1ccccc1)C(=O)O — lower, 9.96% [at 11.4 µM]
- C=CC1=C[C@@H](O)C2OC2C12OCCCO2 (some centres not stated) — lower, -1.06% [at 11.4 µM]
- Cc1[nH]n(-c2ccc(S(=O)(=O)O)cc2)c(=O)c1N=Nc1ccccc1 — lower, 16.9% [at 11.4 µM]
- CN(C)CCn1c(CO)nc2c1c(=O)n(C)c(=O)n2C — lower, -1.53% [at 11.4 µM]
- O=C(O)Cc1cccnc1 — lower, 16.4% [at 11.4 µM]
- O=S(=O)(O)c1cc(O)c2c(O)c(N=Nc3cccc4ccccc34)c(S(=O)(=O)O)cc2c1 — lower, -16% [at 11.4 µM]
- COc1cc(C2SCCCCCCCCCCSC(c3ccc(O)c(OC)c3)SCCCCCCCCCCS2)ccc1O (configuration not stated) — lower, 6.94% [at 11.4 µM]

Point of comparison: `COc1ccccc1CNC(=O)C1CCN(S(=O)(=O)N2CC(C)CC(C)C2)CC1` (configuration not stated), “activity, negative = inhibition” value -2.76%. Against it:
- COc1ccc(Oc2ncc3nc(-c4cn(C)c5ccccc45)c(=O)n(C)c3n2)cc1 — higher, 0.352%
- COc1ccc(C(=O)NC(C)c2cc(OC)c(OC)cc2Br)cc1 (configuration not stated) — lower, -12.9%
- O=C(c1ccccc1-c1nc(-c2ccccc2)no1)N1CCOCC1 — lower, -9.18%
- COc1ccccc1Nc1nc(-c2sc(NC(=O)c3ccc([N+](=O)[O-])cc3)nc2C)cs1 — higher, 12.1%
- Cc1nc2ccccn2c1C(=O)N/N=C/c1ccccc1[N+](=O)[O-] — higher, 8.78%
- Nc1cc(Cl)nc(N/N=C/c2ccccc2[N+](=O)[O-])n1 — higher, 0.464%
- O=C(O)c1c2ccccc2cc2ccccc12 — higher, -2.31%
- CCn1c(N2CCN(C(=O)Nc3ccc(F)cc3)CC2)nc2ccccc21 — lower, -29.3%
- COc1cccc(N2CCN(C(=S)Nc3cccc(C)c3)CC2)c1 — lower, -10.1%
- Nc1nonc1-c1noc(CCCN2C(=O)c3ccccc3C2=O)n1 — lower, -6.39%
- N#C/C(=C/c1cccc(C(F)(F)F)c1)c1nc(CCN2C(=O)c3ccccc3C2=O)cs1 — lower, -10.9%
- O=C(c1ccc(Oc2ccc(C(F)(F)F)cn2)cc1)N1CCN(c2ccccc2)CC1 — higher, 3.28%
- O=C(CN1CCCCC1)Nc1nnc(-c2ccc([N+](=O)[O-])cc2)s1 — lower, -8.29%
- CCC(=O)Nc1cccc(NC(=O)c2cccc([N+](=O)[O-])c2)c1 — lower, -8.59%
- COc1ccc(OC)c2[nH]c(=O)c(CCNC(=O)c3ccc(S(=O)(=O)N(C)C)cc3)cc12 — higher, 4.82%
- C=CCOc1c(Br)cc(CNc2ccc(NC(=O)C(C)C)c(OC)c2)cc1OC — lower, -29.1%
- COc1ccccc1CNC(=O)C/C(C)=N/NC(=O)Cc1ccccc1 — higher, 9.12%
- COc1cc(C)c(Br)cc1S(=O)(=O)NCc1ccccc1 — higher, -0.946%
- O=P(Cc1cc[n+]([O-])cc1)(c1ccccc1)c1ccccc1 — higher, 10.1%
- CCC(C)NS(=O)(=O)c1ccc(OCC(=O)NCC2CCCO2)cc1 (configuration not stated) — lower, -20.2%
- CC(C)(C)OC(=O)N1CCCC1C(=O)NCCc1ccccc1 (configuration not stated) — lower, -28.5%
- Cc1ccc(CNC(=O)C2CC(c3ccccc3[N+](=O)[O-])=NO2)cc1 (configuration not stated) — lower, -28%
- Cc1ccc(CNC(=O)C2CC(c3ccccc3[N+](=O)[O-])=NO2)o1 (configuration not stated) — lower, -26.5%
- CCCc1cc(=O)oc2cc(OCc3cc(OC)c(OC)c(OC)c3)c(Cl)cc12 — higher, -0.725%
- O=C(Cc1ccccc1)N/N=C\c1ccc(Br)o1 — higher, 9.59%
- O=C(Nc1cccc2ncccc12)c1cccc(F)c1 — lower, -5.82%
- CC1Cc2ccccc2N1C(=O)CCN1C(=O)C2C3C=CC(C3)C2C1=O (configuration not stated) — higher, -0.934%
- CC(C)(C)Cn1nc(-c2ccc(Cl)cc2)c2c(N)ncnc21 — higher, 11.5%
- COc1cccc(Nc2ncc3ncc(=O)n(CCC#N)c3n2)c1 — lower, -7.47%
- C1CCc2c(nc3nnnn3c2NC2CCCC2)C1 — lower, -12.2%
- COc1ccc(C(=O)Nc2cc(Cl)ccc2OC(=O)c2ccc(OC)cc2)cc1 — lower, -21.4%
- CCOc1ccc(C(=O)Nc2cccc(-c3nc4cccnc4o3)c2)cc1Cl — lower, -14.5%
- CCOc1ccc(C(=O)Nc2ccc(NC(=O)c3ccco3)c(Cl)c2)cc1Br — higher, 0.903%
- Cc1cc(=O)oc(C)c1C(=O)Nc1ccc(Cl)cn1 — higher, 2.86%
- CCOc1cccc(C2C(C(=O)c3ccc(C)o3)=C(O)C(=O)N2Cc2ccncc2)c1 (configuration not stated) — higher, -2.19%
- CC(C)NC(=O)C(C)n1cccc1C(=O)c1ccccc1 (configuration not stated) — higher, 1.03%
- O=C(c1cc(-c2cccs2)on1)N1CCN(c2ccc(F)cc2)CC1 — lower, -4.98%
- CCC(=O)N1CCN(c2ccc(NC(=O)c3cccs3)cc2)CC1 — higher, 1.92%
- Cc1nc2sccn2c(=O)c1Cl — higher, 5.34%
- CCCCCCCCN1C(=O)N(C)C(N(O)C(=O)NC)C1(C)C (configuration not stated) — lower, -18.4%
- CCC(C(=O)N1CCOCC1)n1c(C(=O)OC)cc2occc21 (configuration not stated) — lower, -3.34%
- CCS(=O)(=O)N1CCC[C@H]2CN3CCc4cc(OC)ccc4[C@@H]3C[C@@H]21 — higher, 1.15%
- COc1ncc2nc(C)c(=O)n(C3CC3)c2n1 — lower, -6.88%
- COc1ccc(Cc2n[nH]c(=O)c3ccccc23)cc1OC — higher, 2.51%
- O=C(CNC(=O)c1ccco1)OCc1c(F)cccc1Cl — lower, -19.8%
- O=C(OCCN1CCCCC1)c1c[nH]c2ccccc12 — higher, 4.62%
- Cc1ccccc1C(=O)Oc1ccc(Br)cc1C(=S)N1CCCC1 — lower, -18.1%
- Cc1ccccc1Oc1ccc(-c2nc(N)nc(N)n2)cc1 — lower, -15.2%
- O=C(N/N=C/c1ccc(O)cc1)c1csc2ccccc12 — higher, 1.92%
- O=C(Oc1ccc2ccccc2c1Br)N1CCCCCC1 — lower, -20.5%
- Cc1noc(C)c1-c1cc(N2CCN(C)CC2)ncn1 — higher, -0.596%
- O=C(O)Cc1ccc2c(c1)N(S(=O)(=O)c1cccc(C(F)(F)F)c1)CC(C(=O)O)O2 (configuration not stated) — higher, 2.47%
- O=C(Oc1ccccc1)N1CCC2(CCCN(c3ccccc3)C2)CC1 — lower, -6.41%
- CCCCn1c(SCC(=O)N2CCCC2)nc2c1c(=O)n(C)c(=O)n2C — higher, 0.341%
- Cc1ccc(-n2nnnc2SCC(=O)NNC(=O)c2ccco2)c(C)c1 — higher, 21.1%
- O=C(NCC(c1cccnc1)N1CCOCC1)Nc1ccccc1 (configuration not stated) — lower, -29%
- COc1ccc(OC)c(NC(=O)c2c3c(nc4ccccc24)CCC3)c1 — lower, -23.5%
- COc1ccc(NC(=O)COC(=O)c2c3c(nc4ccccc24)CCCC3)cc1 — lower, -28.1%

In the case of `CN(C)[C@@H]1C(=O)C(C(N)=O)=C(O)[C@]2(O)C(=O)C3=C(O)c4c(O)ccc(Cl)c4[C@H](O)[C@H]3C[C@@H]12`, the AC50 is reported as “inactive”.
With `CC1(C)SC(=S)N(Cc2ccc3c(c2)OCO3)C1N(O)C(=O)NC1CCCCC1` (configuration not stated) the AC50 was 2.24 µM (active).
With `O=[N+]([O-])c1cccc(/C=N\Nc2ccc3ccccc3n2)c1O` the AC50 was 3.16 µM (active).
In the case of `NC(N)=Nc1nc(CCN2C(=O)c3ccccc3C2=O)cs1`, the AC50 is reported as 15.8 µM (active).
`CC1CCN(CC(=O)Nc2cccc([N+](=O)[O-])c2)CC1` was tested, and the AC50 was 5.62 µM (active).
In the case of `COc1ccccc1CNCc1cccs1`, the AC50 is reported as 0.794 µM (active).
With `COc1cc(CNCc2cccs2)cc(Br)c1OC` the AC50 was 0.0562 µM (active).
For `Cc1ccc(CCNC(=O)C2CC(c3ccccc3[N+](=O)[O-])=NO2)cc1` (configuration not stated), the AC50 was 2.51 µM (active).
`O=C(NCCCCc1ccccc1)C1CC(c2ccccc2[N+](=O)[O-])=NO1` (configuration not stated) was tested, and the AC50 was 0.1 µM (active).
In the case of `COc1ccc(C(=O)Nc2ccc(Cl)cn2)cc1Cl`, the AC50 is reported as 3.55 µM (active).
For `CCOc1ccc(C(=O)Nc2ccc(Cl)cn2)cc1Cl`, the AC50 was 7.94 µM (active).
`O=C(CCS(=O)(=O)c1cccs1)N1CCN(c2ccc(F)cc2)CC1` was tested, and the AC50 was 20 µM (active).
For `COc1c(O)ccc2c1CN1CCc3cc4c(cc3[C@@H]1C2)OCO4`, the AC50 was 0.158 µM (active).
With `Cc1c(-c2ccccc2)oc2c(C(=O)OCCN3CCCCC3)cccc2c1=O` the AC50 was 7.94 µM (active).
`O=C(CCN1CCCCC1)c1csc2ccccc12` was tested, and the AC50 was 1 µM (active).
In the case of `CCCCCn1c(CN2CCCCC2C)nc2c1c(=O)n(C)c(=O)n2C` (configuration not stated), the AC50 is reported as 14.1 µM (active).
With `c1ccc(C[C@@H](Nc2cccnc2)c2ccccc2)cc1` the AC50 was 1 µM (active).
With `COc1cccc(NC(=O)COC(=O)c2c3c(nc4ccccc24)CCC(C)C3)c1` (configuration not stated) the AC50 was 7.94 µM (active).

Point of comparison: `COc1cc(S(C)=O)ccc1-c1nc2ncccc2[nH]1` (configuration not stated), “activity, negative = inhibition” value -1.83% [at 25.6 µM]. Against it:
- C/C(=C(/CCO)SSC[C@@H]1CCCO1)N(C=O)Cc1cnc(C)nc1N — higher, 9.85% [at 25.6 µM]
